# From the supplement of paper PMC7858590
# System: human monocyte-derived macrophages (polarized)
# Assay: cell shape (eccentricity) Z-score vs DMSO control; higher = more elongated, M2-like morphology
# Conditions: 5 µM; 24 h; macrophage state: M1-polarized (IFNg + TNFa), cytokines present during treatment
# Experimental: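 Primary-screen hits were rescreened on polarized hMDMs with the differentiating cytokines (IL-4 + IL-13 or IFNg + TNFa) kept in the medium during treatment with compound at 5 uM for 24 h. The eccentricity Z-score vs DMSO wells is averaged over experiments.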
row,SMILES,cell shape (Z-score)
1,CCCCCc1c2c(cc(O)c1C(=O)O)OC(=O)c1c(cc(OC)cc1C(=O)CCCC)O2,2.35
2,N#CCNC(=O)c1ccc(-c2ccnc(Nc3ccc(N4CCOCC4)cc3)n2)cc1,22.9
3,COC(=O)C(CCCN=C(N)N)NC(=O)CCCc1c(-c2ccccc2)[nH]c2c(F)cc(F)cc12 (centres undefined),0.683
4,Oc1cccc(-c2nc(N3CCOCC3)c3oc4ncccc4c3n2)c1,-3.07
5,C=C[C@@]1(C)CC(=O)[C@]2(O)[C@@]3(C)[C@@H](O)CCC(C)(C)[C@@H]3[C@H](O)[C@H](OC(C)=O)[C@@]2(C)O1,-1.28
6,O=C1c2ccccc2-c2n[nH]c3cccc1c23,9.54
7,COc1cc2c(cc1-c1c(C)noc1C)ncc1[nH]c(=O)n([C@H](C)c3ccccn3)c12,-12.4
8,O=C(O[C@@H]1Cc2c(O)cc(O)cc2O[C@@H]1c1cc(O)c(O)c(O)c1)c1cc(O)c(O)c(O)c1,-2.7
9,COc1ccc(OC)c(-c2nnc3n2N=C(c2ccc(OC)c(OC)c2)CS3)c1,13.8
10,COc1ccc(-c2oc3ccccc3c(=O)c2O)cc1OC,-0.838
11,Cc1nc(Nc2ncc(C(=O)Nc3c(C)cccc3Cl)s2)cc(N2CCN(CCO)CC2)n1,19.8
12,CC1=CC(=O)CC2C1(C)CCC(C)C2(C)CC/C(C)=C\C(=O)O (centres undefined),-1.21
13,CC1(C)CCC(CN2CCN(c3ccc(C(=O)NS(=O)(=O)c4ccc(NCC5CCOCC5)c([N+](=O)[O-])c4)c(Oc4cnc5[nH]ccc5c4)c3)CC2)=C(c2ccc(Cl)cc2)C1,4.11

# Same assay, conditions: 5 µM; 24 h; macrophage state: M2-polarized (IL-4 + IL-13), cytokines present during treatment
row,SMILES,cell shape (Z-score)
1,Oc1ccc(/C=C/c2cc(O)cc(O)c2)cc1,-0.6
2,CCN(CCCCOC(=O)c1ccc(OC)c(OC)c1)C(C)Cc1ccc(OC)cc1 (centres undefined),-4.84
3,C#CC1(OCC(O)CN2CCN(c3cccc(C(F)(F)F)c3)CC2)CCCCC1 (centres undefined),3.74
4,CC[C@@]1(O)C(=O)OCc2c1cc1n(c2=O)Cc2cc3c([N+](=O)[O-])cccc3nc2-1,-14.4
5,N#CN=C(NCCCCCCOc1ccc(Cl)cc1)Nc1ccncc1,-5.22
6,C=C1C(=O)O[C@H]2[C@H]1CC/C(C)=C/CC[C@@]1(C)O[C@@H]21 [Parthenolide],-1.29
7,C=C(C(=O)O)[C@@H]1CC[C@@]2(C)CC[C@H](O)[C@@]2(C(C)=O)C1,-6.45
8,O=c1nc2ccccc2c2n1CC(CN1CCN(c3ccccc3)CC1)N2 (centres undefined),-1.27
9,COc1ccc(S(=O)(=O)N(C(C)=O)c2ccccc2/C=C/c2cc[n+]([O-])cc2)cc1,-2.29
10,Cc1ccc(O)c(N=Nc2ccccc2)n1,-1.32
11,O=C(Nc1nc2ccc(NC(=O)C34CC5CC(CC(C5)C3)C4)cc2s1)c1ccccc1,-6.86
